# This is part of a sample that, as a whole, favours compounds with a hit. Of some 83,000 tested, about 20% had one in any assay.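 Values shown are percent growth following 48 h exposure of cells in 96-well plates to a single concentration of compound; below 10 was considered active.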 Values without a mark were called inactive. Activity calls are given as the source filed them.
# How the values were obtained:
# Test in all cases: NCI-60 one-dose screen, 48 h (100 = growth as untreated, 0 = no growth, -100 = all killed)
# [1] = system: NCI-H23 lung; details: 10 µM unless noted
# [2] = system: NCI-H226 lung; details: 10 µM unless noted
# [3] = system: NCI-H322M lung; details: 10 µM unless noted
# [4] = system: HOP-62 NSCLC; details: 10 µM unless noted
# [5] = system: NCI-H460 lung; details: 10 µM unless noted
# [6] = system: HOP-92 NSCLC; details: 10 µM unless noted
# [7] = system: NCI-H522 lung; details: 10 µM unless noted
# [8] = system: 786-0 renal; details: 10 µM unless noted
# [9] = system: DU-145 prostate; details: 10 µM unless noted
# [10] = system: K-562 leukemia; details: 10 µM unless noted
# [11] = system: MALME-3M melanoma; details: 10 µM unless noted
# [12] = system: MDA-MB-231 breast; details: 10 µM unless noted
# [13] = system: RXF 393 renal; details: 10 µM unless noted
# [14] = system: SF-268 CNS; details: 10 µM unless noted
# [15] = system: SF-295 CNS; details: 10 µM unless noted
# [16] = system: SF-539 CNS; details: 10 µM unless noted
# [17] = system: UACC-257 melanoma; details: 10 µM
# [18] = system: A549/ATCC NSCLC; details: 10 µM unless noted
# [19] = system: COLO 205 colon; details: 10 µM unless noted
# [20] = system: M14 melanoma; details: 10 µM unless noted
Structure (SMILES),growth [1],growth [2],growth [3],growth [4] [%],growth [5],growth [6],growth [7],growth [8],growth [9],growth [10],growth [11],growth [12],growth [13],growth [14],growth [15],growth [16],growth [17],growth [18],growth [19],growth [20]
CCn1cc(C(=O)O)c(=O)c2cc(F)c(N3CCN(S(=O)(=O)c4ccc(OC)c(OC)c4)CC3)cc21,99.6%,95.9%,102%,100,108%,91.5%,90.6%,99.5%,108%,101%,93.6%,103%,109%,88.9%,93.8%,90.8%,106%,,,
COc1cc2c(cc1OC)C1(C)N(CC2)C(=O)OC1(C)C (configuration not stated),110%,92.8%,101%,,101%,101%,100%,102%,112%,-78.1% (active),122%,115%,99%,103%,103%,106%,95.6%,102%,120%,101%
COc1ccc(C(=O)/C=C/c2ccc(/C=C/c3cc(OC)c(OC)c(OC)c3)cc2)cc1,43.5%,72.4%,64.8%,,59.6%,51.9%,5.55% (active),67.7%,68.4%,14.4%,66.8%,76.8%,71.3%,66.2%,57.9%,86.3%,72.5%,36.3%,68.1%,67%
COc1cc(Cn2c(-c3nonc3N)nc3ccccc32)ccc1C,25.1%,50.3%,58.8%,30.5,11%,39.8%,-20% (active),40.3%,13.8%,10.4%,80.7%,22.3%,-8.35% (active),40.3%,26%,-32.8% (active),65.2%,,,14%
O=C(Nc1ccc(Br)c(Cl)c1)c1cc(F)ccc1O,-9.2% (active),-23.8% (active),9.4% (active),,3.85% (active),-14.4% (active),0.474% (active),7.91% (active),23.5%,9.59% (active),-22.8% (active),-20% (active),-5.62% (active),19.1%,-53.1% (active),5.17% (active),-23.5% (active),8.88% (active),41.5%,-14.3% (active)
CCc1c(C(=O)Nc2ccc3ccccc3c2)[nH]c(C)c1C(C)=O,85.8%,95.7%,98.9%,,101%,92.3%,68.7%,104%,107%,81.2%,95.7%,93.3%,96.7%,110%,102%,96.2%,,89.6%,,93.8%
CN(C)c1ccc(-c2ccc(-c3ccc(C(=N)N)cn3)o2)cc1,20.9%,21.3%,-0.109% (active),,-86.8% (active),-61.2% (active),-72.9% (active),-66.6% (active),-65.2% (active),-46.7% (active),-75.5% (active),-84.4% (active),-81% (active),-49.2% (active),-69.7% (active),-87.4% (active),-83.8% (active),-48.7% (active),-93.7% (active),-74.4% (active)
COc1cc2nc(Cl)nc(NCCO)c2cc1OC,108%,98.2%,105%,,95.7%,95.6%,100%,111%,112%,105%,94.4%,109%,107%,110%,103%,96.1%,98.6%,97.7%,125%,110%
